Values joined by “and” are separate entries in the source; they are usually repeats but may differ in a detail not shown here. Equal entries are not always repeated. Records with an inconclusive call do not appear. Active and inactive are the calls of the source. Unless noted, calls follow the shape of the dose curve; as a rule, active = well fitted curve in the direction sought with a large enough effect; inconclusive = small, poorly fitted or top-dose-only effect, or another doubt; inactive = no such curve, though single readings can be large; an effect the other way counts as inactive or inconclusive. *1 amine or outer side, *2 acyl side, *3 side chain or, on linkers, in order; H or OH if unused. Where a SMILES comes first, the peptide text is derived from it. Bridges are numbered along the chain shown (N, C = ends). Roman numbers before positions name the chains, in order. [ ]: non-standard residue; d: D form. ξ: configuration not given here. Actinocin(9to1) = Cc1c2oc3c(C)ccc(C(=O)[*:1])c3nc-2c(C(=O)[*:2])c(N)c1=O; ξNMeV = CNC(C(=O)O)C(C)C; ξV = CC(C)C(N)C(=O)O; Sar = CNCC(=O)O
Assays:
[1] = qHTS assay for small molecule disruptors of the mitochondrial membrane potential - 1 hr assay (AID 651754; calls by dose curve; also: % is scaled to controls: 0 for no effect and ±100 for the full control effect; nearly all actives have a fitted effect of over 35% in size)
Summary of the method: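 Read-out: dye fluorescence at 490 nm ex/535 nm em (monomers) and 540 nm ex/590 nm em (aggregates) in HepG2 cells. Compound exposure 1 hr at 37C, followed by 30 min dye loading.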

[2] = qHTS assay for small molecule disruptors of the mitochondrial membrane potential - 5 hr assay (AID 651755; calls by dose curve; also: % is scaled to controls: 0 for no effect and ±100 for the full control effect; nearly all actives have a fitted effect of over 40% in size)
Summary of the method: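 Read-out: ratiometric Mito-MPS fluorescence, green monomer (ex 490/em 535) vs red mitochondrial aggregate (ex 540/em 590). HepG2 cells treated 5 hr at 37C before 30 min dye loading.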

[3] = molecular target: Tumor necrosis factor (Homo sapiens) (UniProt P01375); assay: qHTS assay to identify small molecules that stimulate Tumor Necrosis Factor-alpha (TNF-alpha) secretion (AID 651757; active = well fitted curve in the direction sought with a large enough effect in the signal ratio; the % refers to the signal ratio; also: 0% is about no effect)
Summary of the method: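 THP-1 cells, 3000/well; compound 17 hrs, 37 C; add cryptate/XL665 anti-TNF-alpha antibody pair; 3 hr RT; TR-FRET (HTRF) read of secreted TNF-alpha. Quantitative HTS format.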

[4] = qHTS assay to identify small molecules that stimulate interleukin-8 (IL-8) secretion (AID 651758; active = well fitted activation curve with a large enough effect in the signal ratio; the % refers to the signal ratio; also: potency is read from the fitted curve at half-maximal effect; as to activation: 0% is about no effect)
Summary of the method: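 Compounds are added to THP-1 cells (2000 per well) and left 16 hrs at 37 C. A labeled anti-IL-8 antibody pair is then added, and IL-8 secretion is measured by time-resolved FRET after 1-3 hrs at room temperature.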

[5] = qHTS assay for environmental chemicals that activate the Aryl hydrocarbon Receptor (AhR) signaling pathway (AID 651777); conditions: 1A2-DRE human hepatoma cells, luciferase, 24 h; hits give high values; also: % of control where 0% means no effect; nearly all actives have a fitted effect of over 15% in size
Summary of the method: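 Luminescence (One-Glo, 30 min, room temperature) reports AhR-driven luciferase in stably transfected human hepatoma cells bearing DRE and CYP1A2 promoter. Cells (1,200/well) were treated with compound for 24 hr at 37 C in qHTS format.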

[6] = molecular target: Peroxisome proliferator-activated receptor alpha (Homo sapiens) (UniProt Q07869); assay: qHTS assay for small molecule agonists of the peroxisome proliferator-activated receptor alpha (PPARalpha) signaling pathway (AID 651778); conditions: PathHunter PPARalpha complementation, chemiluminescence, 6 h; max response: hits give high values; also: potency is read from the fitted curve at half-maximal effect; as to max response: % of control where 0% means no effect
Summary of the method: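 Enzyme-fragment complementation assay in which ligand-bound PPARalpha translocates and forms an active enzyme that generates chemiluminescence. Cells were plated overnight, exposed to compound for 6 hr at 37 C, and then given detection reagent for 60 min at room temperature.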

[7] = qHTS assay for small molecule activators of the p53 signaling pathway (AID 651743; active = well fitted activation curve with a large enough effect in the signal ratio, not every such curve was filed as active; the % refers to the signal ratio; also: potency is read from the fitted curve at half-maximal effect; as to activation: series mostly up to about 92 µM; % of control where 0% means no effect); conditions: HCT-116 p53RE-bla, beta-lactamase FRET ratio, 16 h; activation: hits give high values
Summary of the method: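 Reporter: beta-lactamase driven by p53 response elements, stably integrated in HCT-116 cells. Cells seeded at 4,000/well, 5 h preincubation, compound (DMSO) 16 h at 37 C; B/G FRET substrate 2 h RT; fluorescence intensity read.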

[8] = molecular target: Nuclear receptor ROR-gamma (Homo sapiens) (UniProt P51449); assay: qHTS assay for small molecule antagonists of the retinoid-related orphan receptor gamma (ROR-gamma) signaling pathway (AID 651802);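 also: CHO cells with doxycycline-induced ROR-gamma expression; luciferase reporter luminescence driven by ROR response element; series mostly up to about 92 µM; % is scaled to controls: 0 for no effect and ±100 for the full control effect; nearly all actives have a fitted effect of over 60% in size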
Summary of the method: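 Luciferase read-out: ONE-Glo luminescence after 30 min at room temperature, following 16hr doxycycline induction at 37C, 5% CO2 of CHO cells with TET-inducible ROR and RORE-LUC reporter; decreased luminescence = reduced reporter activity.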

[9] = qHTS assay for small molecule activators of the nuclear factor-kappa B (NF-kB) signaling pathway (AID 651749; active = well fitted activation curve with a large enough effect in the signal ratio; the % refers to the signal ratio; also: series mostly up to about 77 µM; % of control where 0% means no effect); conditions: NF-kB-bla ME-180 cells, beta-lactamase FRET ratio, 16 h; hits give high values
Summary of the method: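 NF-kB-bla ME-180 cells, 2,000/well; 23 nL compound or DMSO pinned; 16 hr, 37C/5% CO2; beta-lactamase FRET read-out.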

[10] = molecular target: Tyrosine-protein kinase Yes (Homo sapiens) (UniProt P07947); assay: qHTS for small molecule inhibitors of Yes1 kinase: Primary Screen (AID 686947); also: nearly all actives have a fitted effect of over 60% in size; also: potency is read from the fitted curve at half-maximal effect
Summary of the method: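 In this qHTS format, inhibition is expressed relative to DMSO controls with enzyme (maximum) and without enzyme (minimum). The 60 min room-temperature reaction uses 0.1 mM ATP, with ADP detected by luminescence.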

Nuclear receptor ROR-gamma (Homo sapiens), sequence (P51449 whole entry, looked up): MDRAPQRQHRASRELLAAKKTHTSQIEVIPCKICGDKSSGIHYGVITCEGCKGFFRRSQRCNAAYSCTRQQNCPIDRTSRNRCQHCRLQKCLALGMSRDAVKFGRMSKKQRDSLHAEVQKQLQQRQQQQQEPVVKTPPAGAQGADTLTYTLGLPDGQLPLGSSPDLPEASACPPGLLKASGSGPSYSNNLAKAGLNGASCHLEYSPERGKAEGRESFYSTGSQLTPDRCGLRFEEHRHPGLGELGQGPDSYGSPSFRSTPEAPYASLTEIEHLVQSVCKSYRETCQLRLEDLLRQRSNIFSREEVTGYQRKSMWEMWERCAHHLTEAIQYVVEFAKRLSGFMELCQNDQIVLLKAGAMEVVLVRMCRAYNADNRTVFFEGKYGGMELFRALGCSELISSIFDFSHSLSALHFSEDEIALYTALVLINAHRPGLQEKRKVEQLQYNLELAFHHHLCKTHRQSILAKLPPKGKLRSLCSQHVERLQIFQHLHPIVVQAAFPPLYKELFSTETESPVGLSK
Tyrosine-protein kinase Yes (Homo sapiens), sequence (P07947 whole entry, looked up): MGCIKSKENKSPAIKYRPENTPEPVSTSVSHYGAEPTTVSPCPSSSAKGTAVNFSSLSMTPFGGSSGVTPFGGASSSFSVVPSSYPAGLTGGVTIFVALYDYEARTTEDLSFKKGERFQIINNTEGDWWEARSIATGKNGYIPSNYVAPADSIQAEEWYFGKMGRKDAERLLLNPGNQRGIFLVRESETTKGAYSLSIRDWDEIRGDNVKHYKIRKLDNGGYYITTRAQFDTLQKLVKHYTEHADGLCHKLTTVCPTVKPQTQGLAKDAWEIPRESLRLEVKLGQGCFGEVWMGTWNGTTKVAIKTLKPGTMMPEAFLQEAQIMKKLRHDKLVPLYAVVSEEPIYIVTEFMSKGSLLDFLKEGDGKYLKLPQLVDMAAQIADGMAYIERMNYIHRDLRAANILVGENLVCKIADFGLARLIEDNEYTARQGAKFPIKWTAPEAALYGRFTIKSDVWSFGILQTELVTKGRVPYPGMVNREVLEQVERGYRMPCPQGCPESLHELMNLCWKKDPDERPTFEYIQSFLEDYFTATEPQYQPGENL
Tumor necrosis factor (Homo sapiens), sequence (P01375 whole entry, looked up): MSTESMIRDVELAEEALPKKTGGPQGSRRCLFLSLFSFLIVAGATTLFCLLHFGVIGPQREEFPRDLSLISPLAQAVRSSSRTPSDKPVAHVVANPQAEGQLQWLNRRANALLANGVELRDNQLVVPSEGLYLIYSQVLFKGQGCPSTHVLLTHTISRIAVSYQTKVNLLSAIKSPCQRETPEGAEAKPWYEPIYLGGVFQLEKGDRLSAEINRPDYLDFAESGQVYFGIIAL
Peroxisome proliferator-activated receptor alpha (Homo sapiens), sequence (Q07869 whole entry, looked up, the tested form may be a part): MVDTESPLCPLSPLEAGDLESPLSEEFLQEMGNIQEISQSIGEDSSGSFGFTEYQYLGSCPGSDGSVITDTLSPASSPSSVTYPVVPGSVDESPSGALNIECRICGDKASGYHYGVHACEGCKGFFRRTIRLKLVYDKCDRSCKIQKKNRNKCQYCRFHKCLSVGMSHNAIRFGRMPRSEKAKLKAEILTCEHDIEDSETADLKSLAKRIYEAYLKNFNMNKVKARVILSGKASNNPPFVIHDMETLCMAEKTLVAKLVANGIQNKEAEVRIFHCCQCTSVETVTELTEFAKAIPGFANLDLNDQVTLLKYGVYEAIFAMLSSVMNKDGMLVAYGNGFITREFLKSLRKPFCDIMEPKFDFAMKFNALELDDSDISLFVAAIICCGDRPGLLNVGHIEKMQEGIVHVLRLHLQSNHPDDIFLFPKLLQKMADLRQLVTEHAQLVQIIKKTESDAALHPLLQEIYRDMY

O=S(=O)(O)O
inactive: outcome [1] | outcome [2] | outcome [3] | Potency [4] | activation [5] -0.349% and 1.61% | max response [6] -1.64% and -3.82%

CCCCCCCC(=O)O
inactive: activation [7] -2.15% and 0.705% | outcome [3] | activation [5] 0.292% and -0.546% | max response [6] -0.533% and 5% | outcome [8]

O=CCCCC=O
active: Potency [7] 35.5 µM
inactive: activation [9] 3.18% | outcome [1] | outcome [2] | outcome [3] | max response [6] -1.75%

NC(=O)Nc1cc(-c2ccc(CN3CCOCC3)c(F)c2)sc1C(=O)N[C@H]1CCCNC1
active: Potency [10] 0.2 nM

O=C(O)CC/C=C\CC[C@H]1[C@@H](N2CCCCC2)[C@@H](O)C[C@@H]1OCc1ccc(-c2ccccc2)cc1
inactive: Potency [10]

Cc1c2oc3c(C)ccc(C(=O)N[C@@H]4C(=O)NC(C(C)C)C(=O)N5CCC[C@H]5C(=O)N(C)CC(=O)N(C)C(C(C)C)C(=O)O[C@@H]4C)c3nc-2c(C(=O)N[C@@H]2C(=O)NC(C(C)C)C(=O)N3CCC[C@H]3C(=O)N(C)CC(=O)N(C)C(C(C)C)C(=O)O[C@@H]2C)c(N)c1=O (some centres undefined) (I: T[ξV]P[Sar][ξNMeV] / II: T[ξV]P[Sar][ξNMeV]; ester I:1-I:C, II:1-II:C; linker I:N-II:N via Actinocin(9to1))
inactive: Potency [10]

CC1=CCC(C(C)(C)O)CC1 (centres undefined)
inactive: activation [7] -5.6% | activation [9] -1.34% | activation [5] 0.596% | max response [6] -2.04%

CC(C)=O
inactive: activation [7] -0.255% | activation [9] 2.82% | outcome [1] | outcome [2] | outcome [3] | activation [5] -1.82% | max response [6] -7.67% | outcome [8]

CCCCCCCCCCCCCCCCCCOP(=O)([O-])OC1CC[N+](C)(C)CC1
inactive: Potency [10]

C[C@H]1C[C@H]2[C@@H]3CCC4=CC(=O)C=C[C@]4(C)[C@@]3(F)[C@@H](O)C[C@]2(C)[C@@]1(O)C(=O)CO
inactive: activation [7] -9.59% | activation [9] -3.68% | activation [5] -2.62% | max response [6] -0.118%

Cc1ccccc1
inactive: activation [7] 0.393% and -4.17% | outcome [1] | outcome [2] | outcome [3] | activation [5] 0.0379% and -2.19% | max response [6] 0.399% and -0.58% | outcome [8]

O=C(O)CN(CCN(CC(=O)O)CC(=O)O)CC(=O)O
inactive: activation [7] -1.95% and 0.161% | activation [5] 2.06% and 1.21% | max response [6] 2.01% and 0.29%

CCOC(C)=O
inactive: activation [7] -1.83% | activation [9] -0.483% | outcome [1] | outcome [2] | outcome [3] | max response [6] 6.06% | outcome [8]

CCOc1ccc2c(c1)C(C)=CC(C)(C)N2
inactive: activation [7] 3.65% | outcome [1] | outcome [2] | outcome [3] | activation [5] 3.55% and 2.98% | max response [6] -4.24% and -2.12% | outcome [8]

CCCCCCCC/C=C\CCCCCCCC(=O)O
inactive: activation [7] 0.394% and 0.396% | outcome [1] | outcome [2] | outcome [3] | Potency [4] | activation [5] -1.87% and 0.641%
active: Potency [6] 35.5 µM

CCC1(Cc2ccc(N)cc2)CCC(=O)NC1=O (centres undefined)
inactive: Potency [10]

CCCCC(CC)COC(=O)CC(C(=O)OCC(CC)CCCC)S(=O)(=O)O (centres undefined)
inactive: activation [7] 1.7% | activation [9] -3.42% | activation [5] 0.833%

Nc1ccn([C@H]2CS[C@@H](CO)O2)c(=O)n1
inactive: activation [7] -1.09% | activation [9] -1.13% | outcome [1] | outcome [2] | outcome [3] | activation [5] 0.73% | max response [6] -3.53% | outcome [8]

CC1=C(/C=C/C(C)=C/C=C/C(C)=C/CO)C(C)(C)CCC1
inactive: activation [7] -4.27% and -5.83% | activation [9] -0.416% and -2.98% | outcome [1] | outcome [3] | activation [5] 1.25% and 1.27% | max response [6] -3.78% and -1.63%
active: Potency [4] 37.6 µM

CC(NC(=O)Cc1cc(F)cc(F)c1)C(=O)NC(C(=O)OC(C)(C)C)c1ccccc1 (centres undefined)
inactive: Potency [10]

CC1=C2[C@@H]([C@H](C)CC[C@H]2/C=C(\C)C(=O)O)[C@H](O)C1
inactive: activation [7] -3.64% | activation [9] -0.741% | outcome [1] | outcome [2] | outcome [3] | Potency [4] | activation [5] 1.08% | max response [6] -2.98% | outcome [8]

CC1(C)C(C=C(Cl)Cl)C1C(=O)OCc1cccc(Oc2ccccc2)c1 (centres undefined)
inactive: activation [7] -1.26% [middle of 4 runs] | activation [5] -0.92% and -0.145% and 0.247% | max response [6] -0.904% [middle of 4 runs]

CC(C)(C)NC(=O)[C@@H]1C[C@@H]2CCCC[C@@H]2CN1C[C@@H](O)[C@H](Cc1ccccc1)NC(=O)[C@H](CC(N)=O)NC(=O)c1ccc2ccccc2n1
inactive: outcome [1] | outcome [2] | outcome [3] | activation [5] 0.529% | max response [6] -0.457%

CCCCC/C=C\C/C=C\CCCCCCCC(=O)O
inactive: activation [7] 1.23% and -4.95% | outcome [1] | outcome [2] | outcome [3] | activation [5] 0.916% and -0.698% | outcome [8]
active: Potency [6] 44.7 µM and 28.2 µM

CC[C@@H](C(=O)O)C1CC[C@H](C)C([C@@H](C)[C@H](O)[C@H](C)C(=O)[C@H](CC)C2O[C@]3(C=C[C@@H](O)[C@]4(CC[C@@](C)(C5CC[C@](O)(CC)[C@H](C)O5)O4)O3)[C@H](C)C[C@@H]2C)O1 (some centres undefined)
inactive: Potency [10]

COC(=O)C1=C(C)NC(C)=C(C(=O)OCCCN2CCC(c3ccccc3)(c3ccccc3)CC2)[C@H]1c1cccc([N+](=O)[O-])c1
inactive: Potency [10]

CN(NC(=O)CC(=O)NN(C)C(=S)c1ccccc1)C(=S)c1ccccc1
inactive: Potency [10]

O=C(O)CCC(=O)C(=O)O
inactive: activation [7] -2.86% | activation [9] 0.211% | outcome [3] | Potency [4] | activation [5] 0.4% | max response [6] 4.88% | outcome [8]

IC(I)I
inactive: activation [7] -2.94% and -3.68% | outcome [3] | Potency [4] | activation [5] 3.72% | max response [6] -6.19% and -2.33%

CC(O)CO (centres undefined)
inactive: activation [7] 0.0778% and -3.92% | activation [9] 3.41% and -1.36% | outcome [1] | outcome [2] | outcome [3] | Potency [4] | activation [5] -1.84% and -0.0903% | max response [6] 4.63% and -8.84% | outcome [8]

CCC1(O)CC2CN(CCc3c([nH]c4ccccc34)[C@@](C(=O)OC)(c3cc4c(cc3OC)N(C=O)[C@H]3[C@](O)(C(=O)OC)[C@H](OC(C)=O)[C@]5(CC)C=CCN6CC[C@]43[C@@H]65)C2)C1 (some centres undefined)
inactive: Potency [10]

O=c1cc(C2=CC=CC3Sc4ccccc4SC23)oc(N2CCOCC2)c1 (centres undefined)
inactive: Potency [10]

CNC1CCN(C(Cc2cccc(-c3ccncc3)c2)C(=O)c2sc3c(F)ccc(F)c3c2Cl)CC1 (centres undefined)
inactive: Potency [10]
